What was measured:
Assay in all cases: DAPPL (digital affinity profiling via proximity ligation, sequencing); 10 mM Tris-HCl pH 7.5, 50 mM NaCl, 1 mM DTT, 4% glycerol, room temperature, 30 min; GST-TFs on glutathione beads, 16-mer random dsDNA library, 0.1% formaldehyde crosslink after washing; high values mean tight binding
FEV = target: T1, FEV (Homo sapiens, UniProt Q99581 1-238); settings: protein: recombinant; tags: N-terminal GST; dsDNA, one strand shown
T1 sequence: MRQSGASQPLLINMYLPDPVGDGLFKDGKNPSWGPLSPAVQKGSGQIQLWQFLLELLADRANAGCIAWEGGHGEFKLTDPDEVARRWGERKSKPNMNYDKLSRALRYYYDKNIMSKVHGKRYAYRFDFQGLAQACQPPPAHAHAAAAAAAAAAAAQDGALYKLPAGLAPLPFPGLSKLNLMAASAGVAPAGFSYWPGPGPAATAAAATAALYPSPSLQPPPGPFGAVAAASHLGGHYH
Summary of the method: (§1)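 Binding signal is each hexamer's read frequency for a factor divided by its frequency in the tag-only sample. The factors were GST-fused human transcription factors from yeast, captured on glutathione beads, DNA-barcoded and pooled with that sample. Pools were incubated with 200 nmole of a random double-stranded 16-mer DNA library in Tris/NaCl/DTT/glycerol buffer at room temperature for 30 min, then washed, crosslinked with 0.1% formaldehyde, proximity-ligated with BsaI/T4 ligase (1 h, 37 °C), PCR-amplified and sequenced on an Illumina NextSeq500.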

ETV5 = ETV5 (Homo sapiens, UniProt P41161 1-510); settings: protein: recombinant; tags: N-terminal GST; dsDNA, one strand shown
Summary of the method: as §1

HSF1 = HSF1 (Homo sapiens, UniProt Q00613 1-529); settings: protein: recombinant; tags: N-terminal GST; chain copies: 3; dsDNA, one strand shown
Summary of the method: as §1

ELF4 = ELF4 (Homo sapiens, UniProt Q99607 1-663); settings: protein: recombinant; tags: N-terminal GST; dsDNA, one strand shown
Summary of the method: as §1

ELF3 = target: T2, ELF3 (Homo sapiens, UniProt P78545 1-371); settings: protein: recombinant; tags: N-terminal GST; dsDNA, one strand shown
T2 sequence: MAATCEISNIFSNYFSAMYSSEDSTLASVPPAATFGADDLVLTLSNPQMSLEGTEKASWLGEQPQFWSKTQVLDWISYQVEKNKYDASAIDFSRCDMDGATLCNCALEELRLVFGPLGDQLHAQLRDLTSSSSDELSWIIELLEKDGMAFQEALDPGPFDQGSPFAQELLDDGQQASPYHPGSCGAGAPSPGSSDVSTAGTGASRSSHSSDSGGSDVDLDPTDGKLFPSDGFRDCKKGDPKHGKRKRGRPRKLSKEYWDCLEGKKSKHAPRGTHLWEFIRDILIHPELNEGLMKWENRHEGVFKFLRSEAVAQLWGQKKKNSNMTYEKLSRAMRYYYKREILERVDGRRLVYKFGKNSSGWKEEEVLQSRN
Summary of the method: as §1

CRX = CRX (Homo sapiens, UniProt O43186 1-299); settings: protein: recombinant; tags: N-terminal GST; dsDNA, one strand shown
Summary of the method: as §1

ETV1 = ETV1 (Homo sapiens, UniProt P50549 1-477); settings: protein: recombinant; tags: N-terminal GST; dsDNA, one strand shown
Summary of the method: as §1

ETV3L = target: T3, ETV3L (Homo sapiens, UniProt Q6ZN32 1-361); settings: protein: recombinant; tags: N-terminal GST; dsDNA, one strand shown
T3 sequence: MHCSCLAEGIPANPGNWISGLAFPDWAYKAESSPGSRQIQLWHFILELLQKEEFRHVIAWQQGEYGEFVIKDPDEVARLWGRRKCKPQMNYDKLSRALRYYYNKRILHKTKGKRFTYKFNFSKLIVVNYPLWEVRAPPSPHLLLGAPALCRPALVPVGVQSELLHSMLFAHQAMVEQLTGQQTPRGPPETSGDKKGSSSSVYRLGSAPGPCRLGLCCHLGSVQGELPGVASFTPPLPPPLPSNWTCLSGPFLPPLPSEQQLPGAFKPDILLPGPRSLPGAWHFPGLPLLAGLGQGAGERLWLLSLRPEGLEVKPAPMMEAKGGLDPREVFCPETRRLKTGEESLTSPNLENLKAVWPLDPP
Summary of the method: as §1

ELK4 = target: T4, ELK4 (Homo sapiens, UniProt P28324-2 1-405); settings: protein: recombinant; tags: N-terminal GST; dsDNA, one strand shown
T4 sequence: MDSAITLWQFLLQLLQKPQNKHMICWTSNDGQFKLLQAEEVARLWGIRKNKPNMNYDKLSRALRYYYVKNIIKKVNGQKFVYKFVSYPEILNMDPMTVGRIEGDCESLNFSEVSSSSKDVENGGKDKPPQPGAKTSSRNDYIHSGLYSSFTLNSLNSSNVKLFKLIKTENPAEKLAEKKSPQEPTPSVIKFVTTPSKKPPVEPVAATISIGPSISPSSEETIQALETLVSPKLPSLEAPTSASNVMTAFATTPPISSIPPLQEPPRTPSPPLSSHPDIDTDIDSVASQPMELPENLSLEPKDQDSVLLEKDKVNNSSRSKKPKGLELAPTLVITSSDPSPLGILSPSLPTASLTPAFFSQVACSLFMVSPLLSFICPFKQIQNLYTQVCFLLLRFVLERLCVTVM
Summary of the method: as §1

ETV2 = target: T5, ETV2 (Homo sapiens, UniProt O00321 1-342); settings: protein: recombinant; tags: N-terminal GST; dsDNA, one strand shown
T5 sequence: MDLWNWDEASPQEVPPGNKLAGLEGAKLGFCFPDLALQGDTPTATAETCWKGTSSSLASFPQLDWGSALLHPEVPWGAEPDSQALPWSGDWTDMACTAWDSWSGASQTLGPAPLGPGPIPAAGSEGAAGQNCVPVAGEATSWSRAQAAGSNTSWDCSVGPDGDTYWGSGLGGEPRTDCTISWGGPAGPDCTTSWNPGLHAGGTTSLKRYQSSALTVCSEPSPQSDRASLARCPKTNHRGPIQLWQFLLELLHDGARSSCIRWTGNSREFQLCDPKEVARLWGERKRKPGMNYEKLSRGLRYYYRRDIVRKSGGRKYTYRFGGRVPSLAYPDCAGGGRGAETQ
Summary of the method: as §1

ERF = target: T6, ERF (Homo sapiens, UniProt P50548 1-548); settings: protein: recombinant; tags: N-terminal GST; dsDNA, one strand shown
T6 sequence: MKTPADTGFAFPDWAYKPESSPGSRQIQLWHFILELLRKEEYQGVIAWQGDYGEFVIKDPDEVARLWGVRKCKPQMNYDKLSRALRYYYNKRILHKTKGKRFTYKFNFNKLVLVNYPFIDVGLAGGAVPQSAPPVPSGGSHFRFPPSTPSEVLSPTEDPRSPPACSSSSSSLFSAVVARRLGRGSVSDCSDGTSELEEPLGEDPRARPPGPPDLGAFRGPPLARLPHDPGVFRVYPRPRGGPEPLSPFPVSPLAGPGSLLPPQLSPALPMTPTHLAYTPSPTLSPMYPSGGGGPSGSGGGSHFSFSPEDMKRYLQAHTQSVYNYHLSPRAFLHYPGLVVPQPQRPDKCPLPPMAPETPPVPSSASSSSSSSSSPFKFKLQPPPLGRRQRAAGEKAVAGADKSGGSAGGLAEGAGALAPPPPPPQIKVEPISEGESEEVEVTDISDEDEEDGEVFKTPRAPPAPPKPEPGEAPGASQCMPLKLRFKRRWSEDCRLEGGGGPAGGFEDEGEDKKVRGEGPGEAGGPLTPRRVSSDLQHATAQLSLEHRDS
Summary of the method: as §1

ETS2 = target: T7, ETS2 (Homo sapiens, UniProt P15036 1-469); settings: protein: recombinant; tags: N-terminal GST; dsDNA, one strand shown
T7 sequence: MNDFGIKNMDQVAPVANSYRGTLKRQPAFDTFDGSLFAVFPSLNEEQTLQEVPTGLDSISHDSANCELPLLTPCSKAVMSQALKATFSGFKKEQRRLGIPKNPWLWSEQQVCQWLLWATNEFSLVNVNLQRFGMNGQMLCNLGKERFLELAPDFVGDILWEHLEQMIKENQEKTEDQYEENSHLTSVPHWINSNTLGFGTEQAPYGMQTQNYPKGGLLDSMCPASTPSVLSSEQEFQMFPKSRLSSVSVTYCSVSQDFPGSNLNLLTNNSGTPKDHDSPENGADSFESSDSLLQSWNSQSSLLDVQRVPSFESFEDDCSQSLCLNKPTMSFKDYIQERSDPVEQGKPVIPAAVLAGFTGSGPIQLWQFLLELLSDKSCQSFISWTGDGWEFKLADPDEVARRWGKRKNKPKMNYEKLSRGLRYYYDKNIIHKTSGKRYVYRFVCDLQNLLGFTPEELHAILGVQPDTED
Summary of the method: as §1

SPDEF = target: T8, SPDEF (Homo sapiens, UniProt O95238 1-335); settings: protein: recombinant; tags: N-terminal GST; dsDNA, one strand shown
T8 sequence: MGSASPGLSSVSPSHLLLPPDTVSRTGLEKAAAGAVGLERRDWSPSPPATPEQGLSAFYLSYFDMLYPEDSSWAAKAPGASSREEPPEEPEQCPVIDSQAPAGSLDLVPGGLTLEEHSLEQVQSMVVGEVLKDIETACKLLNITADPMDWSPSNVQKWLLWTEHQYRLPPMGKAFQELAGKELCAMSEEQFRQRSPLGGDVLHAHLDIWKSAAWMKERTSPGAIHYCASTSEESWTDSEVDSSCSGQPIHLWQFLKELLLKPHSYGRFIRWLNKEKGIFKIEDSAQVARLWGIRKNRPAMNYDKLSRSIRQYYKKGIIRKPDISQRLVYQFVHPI
Summary of the method: as §1

ETV7 = target: T9, ETV7 (Homo sapiens, UniProt Q9Y603 1-341); settings: protein: recombinant; tags: N-terminal GST; dsDNA, one strand shown
T9 sequence: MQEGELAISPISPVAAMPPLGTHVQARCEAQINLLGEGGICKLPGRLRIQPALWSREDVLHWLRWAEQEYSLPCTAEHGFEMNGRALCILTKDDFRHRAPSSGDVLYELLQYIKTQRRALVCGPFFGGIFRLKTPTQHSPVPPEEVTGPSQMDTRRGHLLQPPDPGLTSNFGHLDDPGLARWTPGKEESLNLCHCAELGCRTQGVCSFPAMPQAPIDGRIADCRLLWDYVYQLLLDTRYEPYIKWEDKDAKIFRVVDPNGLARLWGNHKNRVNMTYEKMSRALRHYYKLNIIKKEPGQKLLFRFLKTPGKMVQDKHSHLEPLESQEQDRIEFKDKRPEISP
Summary of the method: as §1

ETV3 = target: T10, ETV3 (Homo sapiens, UniProt P41162-2 1-143); settings: protein: recombinant; tags: N-terminal GST; dsDNA, one strand shown
T10 sequence: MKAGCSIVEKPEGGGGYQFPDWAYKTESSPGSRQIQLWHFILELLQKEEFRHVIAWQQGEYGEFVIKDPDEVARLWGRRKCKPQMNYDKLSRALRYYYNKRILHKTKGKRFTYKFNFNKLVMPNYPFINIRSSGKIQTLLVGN
Summary of the method: as §1

ETV6 = ETV6 (Homo sapiens, UniProt P41212 1-452); settings: protein: recombinant; tags: N-terminal GST; dsDNA, one strand shown
Summary of the method: as §1

Chain of ETV1 (P50549 whole entry): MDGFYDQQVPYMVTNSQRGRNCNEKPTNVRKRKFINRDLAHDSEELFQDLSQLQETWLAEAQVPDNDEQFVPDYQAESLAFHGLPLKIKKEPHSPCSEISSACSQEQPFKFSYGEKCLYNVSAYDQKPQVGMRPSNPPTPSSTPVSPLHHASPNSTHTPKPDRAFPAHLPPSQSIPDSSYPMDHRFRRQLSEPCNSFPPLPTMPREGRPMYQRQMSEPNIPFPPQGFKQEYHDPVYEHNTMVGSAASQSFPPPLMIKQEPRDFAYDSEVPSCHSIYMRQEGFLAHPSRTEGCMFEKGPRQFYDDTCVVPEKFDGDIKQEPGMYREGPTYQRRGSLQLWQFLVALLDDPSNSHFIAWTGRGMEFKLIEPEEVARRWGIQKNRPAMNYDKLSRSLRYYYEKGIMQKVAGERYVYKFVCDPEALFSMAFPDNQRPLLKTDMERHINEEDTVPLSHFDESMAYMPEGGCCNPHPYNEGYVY
Chain of HSF1 (Q00613 whole entry): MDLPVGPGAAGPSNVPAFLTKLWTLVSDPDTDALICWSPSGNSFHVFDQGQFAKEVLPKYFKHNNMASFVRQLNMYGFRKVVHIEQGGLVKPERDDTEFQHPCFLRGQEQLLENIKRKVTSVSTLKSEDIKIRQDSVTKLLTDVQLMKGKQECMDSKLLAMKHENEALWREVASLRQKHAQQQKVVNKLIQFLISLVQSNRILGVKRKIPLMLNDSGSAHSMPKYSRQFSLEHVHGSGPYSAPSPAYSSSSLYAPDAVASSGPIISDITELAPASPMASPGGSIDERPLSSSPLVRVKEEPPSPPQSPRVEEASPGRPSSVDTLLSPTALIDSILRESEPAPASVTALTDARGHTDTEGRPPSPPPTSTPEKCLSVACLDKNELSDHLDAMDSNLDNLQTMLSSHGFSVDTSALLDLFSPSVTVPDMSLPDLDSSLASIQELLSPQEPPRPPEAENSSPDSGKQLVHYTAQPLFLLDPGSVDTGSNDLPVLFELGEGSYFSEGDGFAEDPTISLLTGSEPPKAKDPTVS
Chain of ETV5 (P41161 whole entry): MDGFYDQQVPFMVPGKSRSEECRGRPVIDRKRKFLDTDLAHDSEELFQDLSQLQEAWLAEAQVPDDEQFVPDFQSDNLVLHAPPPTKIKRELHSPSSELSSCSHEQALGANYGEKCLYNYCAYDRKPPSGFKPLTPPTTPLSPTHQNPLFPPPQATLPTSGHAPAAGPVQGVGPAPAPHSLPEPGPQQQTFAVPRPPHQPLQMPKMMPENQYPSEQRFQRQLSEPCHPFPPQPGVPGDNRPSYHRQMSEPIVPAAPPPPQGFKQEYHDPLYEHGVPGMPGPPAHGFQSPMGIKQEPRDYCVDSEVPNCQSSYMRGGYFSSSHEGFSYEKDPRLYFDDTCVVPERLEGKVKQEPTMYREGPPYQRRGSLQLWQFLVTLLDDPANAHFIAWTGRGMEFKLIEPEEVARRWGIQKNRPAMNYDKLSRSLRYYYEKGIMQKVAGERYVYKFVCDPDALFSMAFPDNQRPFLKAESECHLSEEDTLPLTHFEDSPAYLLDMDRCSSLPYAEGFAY
Chain of ELF4 (Q99607 whole entry): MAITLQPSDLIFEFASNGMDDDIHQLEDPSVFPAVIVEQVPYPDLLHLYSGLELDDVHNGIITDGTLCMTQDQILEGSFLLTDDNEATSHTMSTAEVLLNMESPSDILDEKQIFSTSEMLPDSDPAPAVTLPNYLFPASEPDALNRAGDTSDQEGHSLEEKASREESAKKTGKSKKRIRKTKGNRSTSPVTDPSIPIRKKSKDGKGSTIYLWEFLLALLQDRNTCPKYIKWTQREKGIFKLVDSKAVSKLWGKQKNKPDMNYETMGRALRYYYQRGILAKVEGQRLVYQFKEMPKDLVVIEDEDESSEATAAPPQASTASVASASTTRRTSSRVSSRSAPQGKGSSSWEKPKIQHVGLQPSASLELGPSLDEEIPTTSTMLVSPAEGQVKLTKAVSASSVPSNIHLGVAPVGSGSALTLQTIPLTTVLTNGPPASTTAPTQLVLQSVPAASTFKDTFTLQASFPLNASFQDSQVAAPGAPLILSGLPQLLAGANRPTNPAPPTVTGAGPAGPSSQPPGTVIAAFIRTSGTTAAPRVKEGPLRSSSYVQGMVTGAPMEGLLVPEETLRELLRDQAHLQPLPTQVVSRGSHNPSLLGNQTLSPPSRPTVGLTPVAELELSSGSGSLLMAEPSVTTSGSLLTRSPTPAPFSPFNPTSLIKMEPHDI
Chain of ETV6 (P41212 whole entry): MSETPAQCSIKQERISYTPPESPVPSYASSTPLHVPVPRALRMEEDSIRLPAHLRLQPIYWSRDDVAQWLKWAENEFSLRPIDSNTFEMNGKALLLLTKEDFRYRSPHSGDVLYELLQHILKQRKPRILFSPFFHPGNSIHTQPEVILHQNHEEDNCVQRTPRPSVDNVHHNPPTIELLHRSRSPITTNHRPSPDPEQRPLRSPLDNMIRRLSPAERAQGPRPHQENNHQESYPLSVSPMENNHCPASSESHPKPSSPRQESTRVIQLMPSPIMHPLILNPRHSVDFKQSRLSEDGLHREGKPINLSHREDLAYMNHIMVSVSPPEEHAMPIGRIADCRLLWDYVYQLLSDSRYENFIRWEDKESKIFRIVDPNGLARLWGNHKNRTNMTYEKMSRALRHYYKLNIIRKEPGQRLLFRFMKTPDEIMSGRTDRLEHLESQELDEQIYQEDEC
Chain of CRX (O43186 whole entry): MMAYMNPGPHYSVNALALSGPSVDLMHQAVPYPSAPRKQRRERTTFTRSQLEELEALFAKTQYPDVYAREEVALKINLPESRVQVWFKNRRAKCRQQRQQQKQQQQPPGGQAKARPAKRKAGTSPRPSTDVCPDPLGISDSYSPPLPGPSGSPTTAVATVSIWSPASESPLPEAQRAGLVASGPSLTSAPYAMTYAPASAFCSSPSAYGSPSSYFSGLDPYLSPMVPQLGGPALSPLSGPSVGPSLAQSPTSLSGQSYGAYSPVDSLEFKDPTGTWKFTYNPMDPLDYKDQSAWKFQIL

Sequence	binding signal (FEV)	binding signal (ETV5)	binding signal (HSF1)	binding signal (ELF4)	binding signal (ELF3)	binding signal (CRX)	binding signal (ETV1)	binding signal (ETV3L)	binding signal (ELK4)	binding signal (ETV2)	binding signal (ERF)	binding signal (ETS2)	binding signal (SPDEF)	binding signal (ETV7)	binding signal (ETV3)	binding signal (ETV6)
CATAAA	1 fold enrichment (6-mer frequency, TF over GST control)	1.03 fold enrichment (6-mer frequency, TF over GST control)	1.07 fold enrichment (6-mer frequency, TF over GST control)	1.06 fold enrichment (6-mer frequency, TF over GST control)	1.08 fold enrichment (6-mer frequency, TF over GST control)	1.11 fold enrichment (6-mer frequency, TF over GST control)	1.03 fold enrichment (6-mer frequency, TF over GST control)	1.06 fold enrichment (6-mer frequency, TF over GST control)								
CGAGTT		1.1 fold enrichment (6-mer frequency, TF over GST control)	1.07 fold enrichment (6-mer frequency, TF over GST control)	1.06 fold enrichment (6-mer frequency, TF over GST control)	1.16 fold enrichment (6-mer frequency, TF over GST control)		1.04 fold enrichment (6-mer frequency, TF over GST control)	1.16 fold enrichment (6-mer frequency, TF over GST control)	1.1 fold enrichment (6-mer frequency, TF over GST control)	1.11 fold enrichment (6-mer frequency, TF over GST control)	1.08 fold enrichment (6-mer frequency, TF over GST control)	1.07 fold enrichment (6-mer frequency, TF over GST control)	1.02 fold enrichment (6-mer frequency, TF over GST control)	1.08 fold enrichment (6-mer frequency, TF over GST control)	1.12 fold enrichment (6-mer frequency, TF over GST control)	1.13 fold enrichment (6-mer frequency, TF over GST control)
